Laboratory results reported in publication PMC7862700, “An all-to-all approach to the identification of sequence-specific readers for epigenetic DNA modifications on cytosine”.

Key:
Assay in all cases: DAPPL (digital affinity profiling via proximity ligation, sequencing); 10 mM Tris-HCl pH 7.5, 50 mM NaCl, 1 mM DTT, 4% glycerol, room temperature, 30 min; GST-TFs on glutathione beads, 16-mer random dsDNA library, 0.1% formaldehyde crosslink after washing; high values mean tight binding
FLI1 = molecular target: T1, FLI1 (Homo sapiens, UniProt Q01543 1-452); conditions: protein: recombinant; tags: N-terminal GST; dsDNA, one strand shown
T1 sequence: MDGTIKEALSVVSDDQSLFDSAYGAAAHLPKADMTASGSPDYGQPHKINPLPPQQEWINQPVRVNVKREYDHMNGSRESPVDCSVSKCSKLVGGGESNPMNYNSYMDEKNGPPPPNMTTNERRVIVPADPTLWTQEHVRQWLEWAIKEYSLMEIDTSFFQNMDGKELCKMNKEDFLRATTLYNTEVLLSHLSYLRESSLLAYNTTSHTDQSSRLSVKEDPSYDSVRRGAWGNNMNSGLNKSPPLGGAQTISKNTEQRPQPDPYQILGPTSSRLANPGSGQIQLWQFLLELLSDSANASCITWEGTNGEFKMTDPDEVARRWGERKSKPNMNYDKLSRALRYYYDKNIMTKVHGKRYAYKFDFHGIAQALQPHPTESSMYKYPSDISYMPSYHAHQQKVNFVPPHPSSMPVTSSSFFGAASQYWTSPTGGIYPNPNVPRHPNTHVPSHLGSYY
How it was run: (§1)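 In yeast, human transcription factors were expressed with a GST fusion, then pulled down on glutathione beads and given DNA barcodes. Pooled with a tag-only sample, they were exposed to 200 nmole of a 16-mer random double-stranded DNA library (Tris/NaCl/DTT/glycerol buffer, room temperature, 30 min), washed, crosslinked with 0.1% formaldehyde, proximity-ligated using BsaI/T4 ligase for 1 h at 37 °C, PCR-amplified and read on an Illumina NextSeq500. Each hexamer's frequency of reads for a factor, divided by the matching frequency for the tag-only sample, gives the binding signal.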

ELK1 = molecular target: T2, ELK1 (Homo sapiens, UniProt P19419 1-428); conditions: protein: recombinant; tags: N-terminal GST; dsDNA, one strand shown
T2 sequence: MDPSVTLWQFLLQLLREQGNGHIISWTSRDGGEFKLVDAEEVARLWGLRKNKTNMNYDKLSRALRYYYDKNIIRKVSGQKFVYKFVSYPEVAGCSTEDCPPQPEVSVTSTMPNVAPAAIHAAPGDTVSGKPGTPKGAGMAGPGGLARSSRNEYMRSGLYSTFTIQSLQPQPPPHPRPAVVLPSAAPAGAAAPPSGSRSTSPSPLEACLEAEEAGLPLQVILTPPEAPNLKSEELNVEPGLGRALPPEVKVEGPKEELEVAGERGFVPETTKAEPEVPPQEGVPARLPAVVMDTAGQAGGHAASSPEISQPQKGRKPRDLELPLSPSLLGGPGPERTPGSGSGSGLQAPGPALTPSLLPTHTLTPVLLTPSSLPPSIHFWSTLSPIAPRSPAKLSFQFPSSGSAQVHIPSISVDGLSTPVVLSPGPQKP
How it was run: as §1

GABPA = molecular target: T3, GABPA (Homo sapiens, UniProt Q06546 1-454); conditions: protein: recombinant; tags: N-terminal GST; dsDNA, one strand shown
T3 sequence: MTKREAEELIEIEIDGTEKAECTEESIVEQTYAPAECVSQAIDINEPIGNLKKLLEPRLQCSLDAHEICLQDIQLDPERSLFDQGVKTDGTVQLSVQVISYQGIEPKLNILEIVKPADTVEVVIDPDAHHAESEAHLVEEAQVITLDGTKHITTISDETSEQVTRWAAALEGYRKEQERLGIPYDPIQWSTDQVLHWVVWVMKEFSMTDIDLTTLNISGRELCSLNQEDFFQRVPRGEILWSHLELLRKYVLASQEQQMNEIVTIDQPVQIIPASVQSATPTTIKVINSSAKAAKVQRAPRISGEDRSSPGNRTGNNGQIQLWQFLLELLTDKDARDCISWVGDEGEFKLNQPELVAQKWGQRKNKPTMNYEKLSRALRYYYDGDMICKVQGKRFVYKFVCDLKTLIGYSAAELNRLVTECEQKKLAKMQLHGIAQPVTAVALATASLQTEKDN
How it was run: as §1

ERG = molecular target: T4, ERG (Homo sapiens, UniProt P11308 1-479); conditions: protein: recombinant; tags: N-terminal GST; dsDNA, one strand shown
T4 sequence: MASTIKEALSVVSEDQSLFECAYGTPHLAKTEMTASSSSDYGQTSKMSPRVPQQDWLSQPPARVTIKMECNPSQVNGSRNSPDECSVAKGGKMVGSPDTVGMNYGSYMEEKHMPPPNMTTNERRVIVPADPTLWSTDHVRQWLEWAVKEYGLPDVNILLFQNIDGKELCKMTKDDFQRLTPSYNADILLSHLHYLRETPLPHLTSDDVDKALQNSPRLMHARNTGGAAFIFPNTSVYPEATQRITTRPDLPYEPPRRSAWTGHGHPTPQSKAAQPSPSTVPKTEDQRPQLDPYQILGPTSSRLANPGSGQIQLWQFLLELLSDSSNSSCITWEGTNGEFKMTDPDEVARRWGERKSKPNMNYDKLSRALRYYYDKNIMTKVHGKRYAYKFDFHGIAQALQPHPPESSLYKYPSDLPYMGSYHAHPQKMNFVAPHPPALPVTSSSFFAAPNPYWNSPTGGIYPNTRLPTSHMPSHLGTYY
How it was run: as §1

ELF1 = ELF1 (Homo sapiens, UniProt P32519 1-619); conditions: protein: recombinant; tags: N-terminal GST; dsDNA, one strand shown
How it was run: as §1

EHF = molecular target: T5, EHF (Homo sapiens, UniProt Q9NZC4 1-300); conditions: protein: recombinant; tags: N-terminal GST; dsDNA, one strand shown
T5 sequence: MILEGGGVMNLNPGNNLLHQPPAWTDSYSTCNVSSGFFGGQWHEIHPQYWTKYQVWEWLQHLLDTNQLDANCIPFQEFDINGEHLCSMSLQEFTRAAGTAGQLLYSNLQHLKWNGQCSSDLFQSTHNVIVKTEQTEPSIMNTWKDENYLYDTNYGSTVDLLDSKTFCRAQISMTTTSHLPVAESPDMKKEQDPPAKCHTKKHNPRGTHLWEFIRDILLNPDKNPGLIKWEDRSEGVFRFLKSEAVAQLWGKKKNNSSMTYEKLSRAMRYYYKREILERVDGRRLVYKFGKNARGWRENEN
How it was run: as §1

SPI1 = SPI1 (Homo sapiens, UniProt P17947 1-270); conditions: protein: recombinant; tags: N-terminal GST; dsDNA, one strand shown
How it was run: as §1

SPIB = SPIB (Homo sapiens, UniProt Q01892 1-262); conditions: protein: recombinant; tags: N-terminal GST; dsDNA, one strand shown
How it was run: as §1

ELK3 = molecular target: T6, ELK3 (Homo sapiens, UniProt P41970 1-407); conditions: protein: recombinant; tags: N-terminal GST; dsDNA, one strand shown
T6 sequence: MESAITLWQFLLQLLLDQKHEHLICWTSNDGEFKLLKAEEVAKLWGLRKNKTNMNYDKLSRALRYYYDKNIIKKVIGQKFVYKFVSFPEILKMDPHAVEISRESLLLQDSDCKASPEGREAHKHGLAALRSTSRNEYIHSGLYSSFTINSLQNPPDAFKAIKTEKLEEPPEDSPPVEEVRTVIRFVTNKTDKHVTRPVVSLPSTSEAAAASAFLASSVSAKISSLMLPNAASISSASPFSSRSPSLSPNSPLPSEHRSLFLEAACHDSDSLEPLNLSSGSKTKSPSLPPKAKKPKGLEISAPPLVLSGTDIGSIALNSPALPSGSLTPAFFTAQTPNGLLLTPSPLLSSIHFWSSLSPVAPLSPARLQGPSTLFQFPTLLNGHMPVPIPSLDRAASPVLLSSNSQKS
How it was run: as §1

FEV = molecular target: T7, FEV (Homo sapiens, UniProt Q99581 1-238); conditions: protein: recombinant; tags: N-terminal GST; dsDNA, one strand shown
T7 sequence: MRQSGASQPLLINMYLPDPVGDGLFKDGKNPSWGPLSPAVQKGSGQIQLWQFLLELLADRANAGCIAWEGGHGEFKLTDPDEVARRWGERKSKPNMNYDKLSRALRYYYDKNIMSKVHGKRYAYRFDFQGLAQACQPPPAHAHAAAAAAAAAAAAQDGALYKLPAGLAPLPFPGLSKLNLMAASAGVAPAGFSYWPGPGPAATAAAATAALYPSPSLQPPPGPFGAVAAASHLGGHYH
How it was run: as §1

ETV5 = ETV5 (Homo sapiens, UniProt P41161 1-510); conditions: protein: recombinant; tags: N-terminal GST; dsDNA, one strand shown
How it was run: as §1

HSF1 = HSF1 (Homo sapiens, UniProt Q00613 1-529); conditions: protein: recombinant; tags: N-terminal GST; chain copies: 3; dsDNA, one strand shown
How it was run: as §1

SPIC = molecular target: T8, SPIC (Homo sapiens, UniProt Q8N5J4 1-248); conditions: protein: recombinant; tags: N-terminal GST; dsDNA, one strand shown
T8 sequence: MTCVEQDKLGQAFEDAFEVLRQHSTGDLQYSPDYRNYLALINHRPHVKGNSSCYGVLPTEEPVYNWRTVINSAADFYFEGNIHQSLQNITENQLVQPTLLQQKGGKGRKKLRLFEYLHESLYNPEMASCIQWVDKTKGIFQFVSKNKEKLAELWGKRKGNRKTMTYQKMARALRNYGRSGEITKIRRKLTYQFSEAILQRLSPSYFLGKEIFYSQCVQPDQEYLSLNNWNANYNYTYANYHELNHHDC
How it was run: as §1

ELF4 = ELF4 (Homo sapiens, UniProt Q99607 1-663); conditions: protein: recombinant; tags: N-terminal GST; dsDNA, one strand shown
How it was run: as §1

ELK4 = molecular target: T9, ELK4 (Homo sapiens, UniProt P28324-2 1-405); conditions: protein: recombinant; tags: N-terminal GST; dsDNA, one strand shown
T9 sequence: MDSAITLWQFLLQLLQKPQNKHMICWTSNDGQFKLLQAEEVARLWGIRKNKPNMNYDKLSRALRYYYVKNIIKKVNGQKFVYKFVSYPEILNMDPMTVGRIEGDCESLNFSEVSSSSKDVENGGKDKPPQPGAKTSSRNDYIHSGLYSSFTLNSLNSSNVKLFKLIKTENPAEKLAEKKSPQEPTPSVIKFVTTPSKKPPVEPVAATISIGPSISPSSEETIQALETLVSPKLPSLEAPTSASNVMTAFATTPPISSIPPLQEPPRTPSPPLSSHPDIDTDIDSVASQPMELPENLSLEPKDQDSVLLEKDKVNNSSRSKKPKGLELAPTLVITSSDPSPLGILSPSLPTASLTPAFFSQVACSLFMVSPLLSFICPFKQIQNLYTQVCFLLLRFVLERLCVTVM
How it was run: as §1

ETV2 = molecular target: T10, ETV2 (Homo sapiens, UniProt O00321 1-342); conditions: protein: recombinant; tags: N-terminal GST; dsDNA, one strand shown
T10 sequence: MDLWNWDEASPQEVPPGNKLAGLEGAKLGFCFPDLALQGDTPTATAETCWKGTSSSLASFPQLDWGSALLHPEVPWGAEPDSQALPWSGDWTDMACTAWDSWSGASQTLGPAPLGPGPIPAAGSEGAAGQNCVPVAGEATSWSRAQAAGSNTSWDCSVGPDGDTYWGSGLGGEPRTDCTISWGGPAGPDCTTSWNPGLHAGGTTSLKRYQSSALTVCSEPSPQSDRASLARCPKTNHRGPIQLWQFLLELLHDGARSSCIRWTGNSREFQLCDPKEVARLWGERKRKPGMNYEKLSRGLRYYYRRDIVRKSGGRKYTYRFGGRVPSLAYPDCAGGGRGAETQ
How it was run: as §1

ELF3 = molecular target: T11, ELF3 (Homo sapiens, UniProt P78545 1-371); conditions: protein: recombinant; tags: N-terminal GST; dsDNA, one strand shown
T11 sequence: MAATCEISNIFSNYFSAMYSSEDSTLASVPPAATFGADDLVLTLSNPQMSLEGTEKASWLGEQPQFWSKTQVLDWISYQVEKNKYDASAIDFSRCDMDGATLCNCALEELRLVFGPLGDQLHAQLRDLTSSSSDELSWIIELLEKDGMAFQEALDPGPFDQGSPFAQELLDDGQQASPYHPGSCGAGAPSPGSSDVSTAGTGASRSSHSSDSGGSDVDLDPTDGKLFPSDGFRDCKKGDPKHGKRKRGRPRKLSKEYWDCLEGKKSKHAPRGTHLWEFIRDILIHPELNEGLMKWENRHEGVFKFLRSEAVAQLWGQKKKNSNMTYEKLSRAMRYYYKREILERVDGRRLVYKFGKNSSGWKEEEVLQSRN
How it was run: as §1

ETV1 = ETV1 (Homo sapiens, UniProt P50549 1-477); conditions: protein: recombinant; tags: N-terminal GST; dsDNA, one strand shown
How it was run: as §1

HSF1, sequence (Q00613 whole entry): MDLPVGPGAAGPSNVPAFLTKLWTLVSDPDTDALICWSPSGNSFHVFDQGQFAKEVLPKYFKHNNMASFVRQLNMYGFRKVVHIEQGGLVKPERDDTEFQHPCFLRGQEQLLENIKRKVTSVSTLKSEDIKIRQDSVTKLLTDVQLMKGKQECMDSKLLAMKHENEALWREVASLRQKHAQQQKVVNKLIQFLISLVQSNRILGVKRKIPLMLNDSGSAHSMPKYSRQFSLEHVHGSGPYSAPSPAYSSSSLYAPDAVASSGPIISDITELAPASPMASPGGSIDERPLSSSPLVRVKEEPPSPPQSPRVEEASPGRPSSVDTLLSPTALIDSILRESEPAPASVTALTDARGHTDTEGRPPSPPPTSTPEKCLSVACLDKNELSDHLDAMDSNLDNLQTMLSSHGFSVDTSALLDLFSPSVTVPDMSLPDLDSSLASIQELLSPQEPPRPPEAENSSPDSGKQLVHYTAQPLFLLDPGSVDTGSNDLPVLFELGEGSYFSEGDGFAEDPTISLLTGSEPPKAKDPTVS
ELF1, sequence (P32519 whole entry): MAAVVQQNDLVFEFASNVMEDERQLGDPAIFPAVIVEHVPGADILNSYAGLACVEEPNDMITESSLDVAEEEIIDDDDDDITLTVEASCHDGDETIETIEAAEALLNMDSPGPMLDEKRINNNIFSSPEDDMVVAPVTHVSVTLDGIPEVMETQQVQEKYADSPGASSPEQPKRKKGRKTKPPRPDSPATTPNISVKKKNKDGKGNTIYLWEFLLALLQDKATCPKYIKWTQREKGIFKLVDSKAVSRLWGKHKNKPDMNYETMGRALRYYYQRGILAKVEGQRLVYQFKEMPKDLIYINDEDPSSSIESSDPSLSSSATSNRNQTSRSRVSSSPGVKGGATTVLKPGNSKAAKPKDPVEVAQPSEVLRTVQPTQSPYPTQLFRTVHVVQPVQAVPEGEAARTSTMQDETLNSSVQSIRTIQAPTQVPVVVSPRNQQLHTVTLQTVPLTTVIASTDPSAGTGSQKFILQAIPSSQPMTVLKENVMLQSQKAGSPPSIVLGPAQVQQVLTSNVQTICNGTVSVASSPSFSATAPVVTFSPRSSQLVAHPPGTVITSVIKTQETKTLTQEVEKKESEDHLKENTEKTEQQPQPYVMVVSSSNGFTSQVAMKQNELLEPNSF
ETV5, sequence (P41161 whole entry): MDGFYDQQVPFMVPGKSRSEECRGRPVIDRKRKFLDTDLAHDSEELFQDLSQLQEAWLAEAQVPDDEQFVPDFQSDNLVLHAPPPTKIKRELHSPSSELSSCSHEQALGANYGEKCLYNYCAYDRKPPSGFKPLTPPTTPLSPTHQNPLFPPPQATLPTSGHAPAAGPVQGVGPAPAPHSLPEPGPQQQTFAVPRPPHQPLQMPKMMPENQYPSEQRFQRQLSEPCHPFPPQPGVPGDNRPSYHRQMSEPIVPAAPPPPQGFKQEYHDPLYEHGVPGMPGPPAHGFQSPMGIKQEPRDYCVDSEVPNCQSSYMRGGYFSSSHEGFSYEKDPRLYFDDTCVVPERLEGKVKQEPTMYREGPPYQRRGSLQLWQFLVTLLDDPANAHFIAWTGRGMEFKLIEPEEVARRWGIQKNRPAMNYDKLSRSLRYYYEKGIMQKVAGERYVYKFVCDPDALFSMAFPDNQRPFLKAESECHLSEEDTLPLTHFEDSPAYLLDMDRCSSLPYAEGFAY
SPIB, sequence (Q01892 whole entry): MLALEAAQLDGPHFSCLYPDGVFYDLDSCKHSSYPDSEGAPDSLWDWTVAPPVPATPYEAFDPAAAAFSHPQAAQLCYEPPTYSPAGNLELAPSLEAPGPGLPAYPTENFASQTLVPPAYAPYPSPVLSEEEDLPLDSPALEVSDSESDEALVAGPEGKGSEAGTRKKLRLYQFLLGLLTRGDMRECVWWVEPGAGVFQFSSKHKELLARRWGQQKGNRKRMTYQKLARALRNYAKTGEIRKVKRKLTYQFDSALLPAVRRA
ELF4, sequence (Q99607 whole entry): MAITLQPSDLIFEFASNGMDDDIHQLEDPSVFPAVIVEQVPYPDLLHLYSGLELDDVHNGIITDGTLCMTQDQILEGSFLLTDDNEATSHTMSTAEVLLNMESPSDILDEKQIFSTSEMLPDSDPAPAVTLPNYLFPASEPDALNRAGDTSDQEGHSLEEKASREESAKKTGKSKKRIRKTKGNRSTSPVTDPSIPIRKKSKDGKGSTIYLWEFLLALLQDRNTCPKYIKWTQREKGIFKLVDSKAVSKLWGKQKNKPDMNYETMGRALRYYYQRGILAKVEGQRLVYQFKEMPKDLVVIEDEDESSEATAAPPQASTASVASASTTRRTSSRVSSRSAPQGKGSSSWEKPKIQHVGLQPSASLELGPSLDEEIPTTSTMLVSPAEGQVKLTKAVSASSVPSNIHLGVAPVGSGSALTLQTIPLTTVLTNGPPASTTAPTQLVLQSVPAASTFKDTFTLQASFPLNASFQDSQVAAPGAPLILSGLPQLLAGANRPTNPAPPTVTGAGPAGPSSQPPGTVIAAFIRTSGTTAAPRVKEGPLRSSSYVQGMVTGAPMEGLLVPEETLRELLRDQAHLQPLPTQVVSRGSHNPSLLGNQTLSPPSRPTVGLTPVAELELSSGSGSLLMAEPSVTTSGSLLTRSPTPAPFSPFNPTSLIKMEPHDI
ETV1, sequence (P50549 whole entry): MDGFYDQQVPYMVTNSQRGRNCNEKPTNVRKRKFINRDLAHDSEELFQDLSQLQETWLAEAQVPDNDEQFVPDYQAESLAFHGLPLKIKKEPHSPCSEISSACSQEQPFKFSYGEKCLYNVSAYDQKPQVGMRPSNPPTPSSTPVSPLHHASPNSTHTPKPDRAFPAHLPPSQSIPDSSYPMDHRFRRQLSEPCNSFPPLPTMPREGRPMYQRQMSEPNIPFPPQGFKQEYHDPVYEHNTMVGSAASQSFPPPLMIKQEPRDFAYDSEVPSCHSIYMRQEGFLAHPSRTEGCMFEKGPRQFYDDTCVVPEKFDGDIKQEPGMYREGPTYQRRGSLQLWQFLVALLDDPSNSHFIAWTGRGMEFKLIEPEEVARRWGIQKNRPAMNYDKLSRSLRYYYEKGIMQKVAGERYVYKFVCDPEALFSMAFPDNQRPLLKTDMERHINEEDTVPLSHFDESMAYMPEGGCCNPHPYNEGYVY

With TGTACA the binding signal (FLI1) was 1.22 fold enrichment (6-mer frequency, TF over GST control), the binding signal (ELK1) was 1.26 fold enrichment (6-mer frequency, TF over GST control) and the binding signal (GABPA) was 1.1 fold enrichment (6-mer frequency, TF over GST control). For the same sequence, the binding signal (ERG) was 1.24 fold enrichment (6-mer frequency, TF over GST control), the binding signal (ELF1) was 1.23 fold enrichment (6-mer frequency, TF over GST control) and the binding signal (EHF) was 1.26 fold enrichment (6-mer frequency, TF over GST control). The binding signal (SPI1) was 1.28 fold enrichment (6-mer frequency, TF over GST control), the binding signal (SPIB) was 1.35 fold enrichment (6-mer frequency, TF over GST control) and the binding signal (ELK3) was 1.11 fold enrichment (6-mer frequency, TF over GST control). For the same sequence, the binding signal (FEV) was 1.24 fold enrichment (6-mer frequency, TF over GST control), the binding signal (ETV5) was 1.17 fold enrichment (6-mer frequency, TF over GST control) and the binding signal (HSF1) was 1.01 fold enrichment (6-mer frequency, TF over GST control). The binding signal (SPIC) was 1.45 fold enrichment (6-mer frequency, TF over GST control), the binding signal (ELF4) was 1.36 fold enrichment (6-mer frequency, TF over GST control) and the binding signal (ELK4) was 1.17 fold enrichment (6-mer frequency, TF over GST control). For the same sequence, the binding signal (ETV2) was 1.19 fold enrichment (6-mer frequency, TF over GST control), the binding signal (ELF3) was 1.01 fold enrichment (6-mer frequency, TF over GST control) and the binding signal (ETV1) was 1.15 fold enrichment (6-mer frequency, TF over GST control).
